In PubChem BioAssay AID1159580 (chemical genetic matrix, 2015):
Among all 5,500 compounds or so, about 2,000 (36%) were called active. About 18% were inconclusive and are not listed. Cut-off read from the data, not from the text of the source: active = normalized growth mostly below about 0.91 (no sharp cut-off); inconclusive = no clear call, values can overlap the other calls; inactive = mostly above about 0.92. Some of the results follow.

Assay: chemical genetic growth profiling, strain panel (AID 1159580);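 note: tested at 20 µM; growth read once vehicle control cultures reached saturation at 30 °C; 1 = growth at the plate median or of vehicle wells; lower values mean less growth of the strain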
Conditions: growth OD

Measured: normalized growth

COc1ccc2c(=O)ccoc2c1
inactive: S. cerevisiae deletion strains, locus YJR043C, strain POL32, hits give low values 1.01 | S. cerevisiae deletion strains, locus YJR075W, strain HOC1, hits give low values 1.04 | S. cerevisiae deletion strains, locus YKL009W, strain mrt4, hits give low values 0.99 | S. cerevisiae deletion strains, locus YKL068W, hits give low values 1.03 | S. cerevisiae deletion strains, locus YKL085W, strain MDH1 (second series), hits give low values 1.03 | S. cerevisiae deletion strains, locus YKL085W, strain MDH1, hits give low values 1.03 | S. cerevisiae deletion strains, locus YKL160W, strain elf1, hits give low values 1.02 | S. cerevisiae deletion strains, locus YKL190W, strain CNB1, hits give low values 1.02 | S. cerevisiae deletion strains, locus YKR001C, strain vps1, hits give low values 0.947 | S. cerevisiae deletion strains, locus YKR026C, strain gcn3, hits give low values 1.03 | S. cerevisiae deletion strains, locus YKR091W, strain srl3, hits give low values 1.02 | S. cerevisiae deletion strains, locus YLL001W, strain dnm1, hits give low values 1.02 | S. cerevisiae deletion strains, locus YLL026W, hits give low values 1.02 | S. cerevisiae deletion strains, locus YLL041C, strain sdh2, hits give low values 0.972 | S. cerevisiae deletion strains, locus YLR027C, strain aat2, hits give low values 1.02 | S. cerevisiae deletion strains, locus YLR039C, strain RIC1, hits give low values 1.01 | S. cerevisiae deletion strains, locus YLR058C, strain SHM2, hits give low values 1.02 | S. cerevisiae deletion strains, locus YLR102C, strain apc9, hits give low values 1.01 | S. cerevisiae deletion strains, locus YLR221C, strain rsa3, hits give low values 1.03 | S. cerevisiae deletion strains, locus YLR258W, strain gsy2, hits give low values 1.02 | S. cerevisiae deletion strains, locus YLR262C, strain YPT6 (second series), hits give low values 1.04 | S. cerevisiae deletion strains, locus YLR262C, strain YPT6, hits give low values 1.06 | S. cerevisiae deletion strains, locus YLR268W, strain sec22, hits give low values 0.987 | S. cerevisiae deletion strains, locus YLR320W, strain mms22, hits give low values 1.03 | S. cerevisiae deletion strains, locus YLR330W, strain CHS5, hits give low values 1.02 | S. cerevisiae deletion strains, locus YLR342W, strain FKS1 (second series), hits give low values 1.03 | S. cerevisiae deletion strains, locus YLR342W, strain FKS1, hits give low values 1.02 | S. cerevisiae deletion strains, locus YLR357W, strain rsc2, hits give low values 1.02 | S. cerevisiae deletion strains, locus YLR370C, strain arc18, hits give low values 1.02 | S. cerevisiae deletion strains, locus YLR371W, strain rom2, hits give low values 1.02 | S. cerevisiae deletion strains, locus YLR384C, strain iki3, hits give low values 1.02 | S. cerevisiae deletion strains, locus YLR418C, strain cdc73, hits give low values 0.979 | S. cerevisiae deletion strains, locus YML016C, strain PPZ1, hits give low values 1.01 | S. cerevisiae deletion strains, locus YML032C, strain rad52, hits give low values 0.993 | S. cerevisiae deletion strains, locus YML120C, strain ndi1, hits give low values 1.03 | S. cerevisiae deletion strains, locus YML124C, strain tub3, hits give low values 1.01 | S. cerevisiae deletion strains, locus YMR058W, strain fet3, hits give low values 1.02 | S. cerevisiae deletion strains, locus YMR078C, strain ctf18, hits give low values 1.01 | S. cerevisiae deletion strains, locus YMR125W, strain sto1, hits give low values 1.03 | S. cerevisiae deletion strains, locus YMR129W, hits give low values 1.02 | S. cerevisiae deletion strains, locus YMR205C, strain PFK2, hits give low values 1.03 | S. cerevisiae deletion strains, locus YMR223W, strain ubp8, hits give low values 0.986 | S. cerevisiae deletion strains, locus YMR231W, strain pep5, hits give low values 1.02 | S. cerevisiae deletion strains, locus YMR263W, strain SAP30, hits give low values 1.02 | S. cerevisiae deletion strains, locus YMR307W, strain GAS1, hits give low values 1.02 | S. cerevisiae deletion strains, locus YNL067W, strain RPL9B, hits give low values 1.01 | S. cerevisiae deletion strains, locus YNL071W, strain lat1, hits give low values 1.05 | S. cerevisiae deletion strains, locus YNL128W, strain TEP1, hits give low values 1.03 | S. cerevisiae deletion strains, locus YNL153C, strain GIM3, hits give low values 1.01 | S. cerevisiae deletion strains, locus YNL209W, strain ssb2, hits give low values 1.02 | S. cerevisiae deletion strains, locus YNL233W, strain BNI4, hits give low values 1.01 | S. cerevisiae deletion strains, locus YNL248C, strain rpa49, hits give low values 1.03 | S. cerevisiae deletion strains, locus YNL250W, strain rad50, hits give low values 1.05 | S. cerevisiae deletion strains, locus YNL271C, strain bni1, hits give low values 1 | S. cerevisiae deletion strains, locus YNL298W, strain CLA4, hits give low values 0.977 | S. cerevisiae deletion strains, locus YNL307C, strain MCK1, hits give low values 0.984 | S. cerevisiae deletion strains, locus YNL322C, strain KRE1 (second series), hits give low values 1.03 | S. cerevisiae deletion strains, locus YNL322C, strain KRE1, hits give low values 1.02 | S. cerevisiae deletion strains, locus YNR049C, strain mso1, hits give low values 1.02 | S. cerevisiae deletion strains, locus YNR052C, strain pop2, hits give low values 1 | S. cerevisiae deletion strains, locus YOL006C, strain TOP1, hits give low values 0.962 | S. cerevisiae deletion strains, locus YOL012C, strain htz1 0.848 | S. cerevisiae deletion strains, locus YOL147C, strain pex11, hits give low values 1.01 | S. cerevisiae deletion strains, locus YOR001W, strain rrp6, hits give low values 1.03 | S. cerevisiae deletion strains, locus YOR061W, strain CKA2, hits give low values 1.02 | S. cerevisiae deletion strains, locus YOR069W, strain VPS5, hits give low values 1.01 | S. cerevisiae deletion strains, locus YOR070C, strain gyp1, hits give low values 1.02 | S. cerevisiae deletion strains, locus YOR080W, strain dia2, hits give low values 1.01 | S. cerevisiae deletion strains, locus YOR083W, strain WHI5, hits give low values 1.02 | S. cerevisiae deletion strains, locus YOR106W, strain vam3, hits give low values 1.03 | S. cerevisiae deletion strains, locus YOR136W, strain idh2, hits give low values 1.01 | S. cerevisiae deletion strains, locus YOR144C, strain elg1, hits give low values 1 | S. cerevisiae deletion strains, locus YOR184W, strain ser1, hits give low values 0.988 | S. cerevisiae deletion strains, locus YOR265W, strain rbl2, hits give low values 1.01 | S. cerevisiae deletion strains, locus YOR270C, strain vph1, hits give low values 1.03 | S. cerevisiae deletion strains, locus YOR290C, strain snf2, hits give low values 1.04 | S. cerevisiae deletion strains, locus YOR316C, strain cot1, hits give low values 1.01 | S. cerevisiae deletion strains, locus YPL051W, strain arl3, hits give low values 1.02 | S. cerevisiae deletion strains, locus YPL055C, strain LGE1, hits give low values 1.04 | S. cerevisiae deletion strains, locus YPL078C, strain atp4, hits give low values 1.02 | S. cerevisiae deletion strains, locus YPL106C, strain sse1, hits give low values 1.01 | S. cerevisiae deletion strains, locus YPL240C, strain hsp82, hits give low values 1.03 | S. cerevisiae deletion strains, locus YPL241C, strain CIN2, hits give low values 1.02 | S. cerevisiae deletion strains, locus YPR119W, strain clb2, hits give low values 1.01 | S. cerevisiae deletion strains, locus YPR141C, strain kar3, hits give low values 1.01 | S. cerevisiae deletion strains, locus YPR163C, strain tif3, hits give low values 1.01 | S. cerevisiae deletion strains, locus YPR167C, strain met16, hits give low values 1.02 | S. cerevisiae deletion strains, strain wtn01, hits give low values 0.997 | S. cerevisiae strains, strain wild type, hits give low values 1.02
